Data from ChEMBL document CHEMBL2218924, “A broad activity screen in support of a chemogenomic map for kinase signalling research and drug discovery” (Biochem J, 2013).

The compounds below were run against PAS domain-containing serine/threonine-protein kinase (Homo sapiens) (UniProt Q96RG2). Details: at 1 µM.
Sequence of PAS domain-containing serine/threonine-protein kinase (Homo sapiens) (Q96RG2 whole entry, the tested form may be a part): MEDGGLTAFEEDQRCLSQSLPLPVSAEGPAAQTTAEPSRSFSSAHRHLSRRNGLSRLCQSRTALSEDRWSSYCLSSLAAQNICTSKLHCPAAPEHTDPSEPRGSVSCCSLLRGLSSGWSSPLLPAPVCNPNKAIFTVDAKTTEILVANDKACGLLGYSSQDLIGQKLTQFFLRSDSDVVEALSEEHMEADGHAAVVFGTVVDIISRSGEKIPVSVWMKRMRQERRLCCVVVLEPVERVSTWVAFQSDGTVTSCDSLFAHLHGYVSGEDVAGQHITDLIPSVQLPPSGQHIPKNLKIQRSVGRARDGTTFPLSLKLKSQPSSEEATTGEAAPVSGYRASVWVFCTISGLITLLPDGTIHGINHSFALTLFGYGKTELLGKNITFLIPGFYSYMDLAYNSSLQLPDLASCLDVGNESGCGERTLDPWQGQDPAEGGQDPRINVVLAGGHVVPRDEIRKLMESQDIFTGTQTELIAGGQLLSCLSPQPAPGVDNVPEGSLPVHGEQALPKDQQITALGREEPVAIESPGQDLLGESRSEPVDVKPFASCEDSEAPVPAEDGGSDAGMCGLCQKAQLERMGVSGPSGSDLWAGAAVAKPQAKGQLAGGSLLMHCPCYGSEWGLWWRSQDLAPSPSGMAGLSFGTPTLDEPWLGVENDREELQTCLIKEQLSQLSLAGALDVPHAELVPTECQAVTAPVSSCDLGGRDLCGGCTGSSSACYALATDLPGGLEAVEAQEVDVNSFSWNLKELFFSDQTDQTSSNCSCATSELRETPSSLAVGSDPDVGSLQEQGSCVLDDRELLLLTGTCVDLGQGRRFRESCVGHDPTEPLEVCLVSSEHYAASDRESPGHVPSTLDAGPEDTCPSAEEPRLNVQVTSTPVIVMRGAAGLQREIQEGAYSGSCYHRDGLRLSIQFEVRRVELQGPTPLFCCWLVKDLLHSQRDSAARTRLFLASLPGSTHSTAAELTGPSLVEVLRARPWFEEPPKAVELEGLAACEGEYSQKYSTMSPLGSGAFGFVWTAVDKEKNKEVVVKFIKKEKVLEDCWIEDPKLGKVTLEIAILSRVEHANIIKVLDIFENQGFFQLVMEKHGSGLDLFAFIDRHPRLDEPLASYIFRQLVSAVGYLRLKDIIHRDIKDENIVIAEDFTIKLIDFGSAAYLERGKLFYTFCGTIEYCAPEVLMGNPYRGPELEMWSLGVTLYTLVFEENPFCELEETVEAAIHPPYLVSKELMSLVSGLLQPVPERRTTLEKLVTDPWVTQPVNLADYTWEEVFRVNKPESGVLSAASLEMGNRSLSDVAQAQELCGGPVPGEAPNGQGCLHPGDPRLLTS

In order of falling residual activity:
1. Oc1ccc(Nc2nc(-c3ccc(Cl)cc3)cs2)cc1  147%
2. O=c1cc(N2CCOCC2)oc2c1ccc1ccccc12  141%
3. O=C1Nc2ccccc2/C1=C1/Nc2ccccc2/C1=N\OCCC(O)CO (stereo not drawn)  140%
4. COc1ccc(CNC(=O)Nc2ncc([N+](=O)[O-])s2)cc1  133%
5. CC(C)n1cnc2c(NCc3ccccc3)nc(NCCCO)nc21  131%
6. Nc1nccc(-c2c(-c3ccc(F)cc3)ncn2C2CCNCC2)n1  129%
7. CNc1cc2c(Nc3cccc(Br)c3)ncnc2cn1  128%
8. O=[N+]([O-])c1ccc(-c2nc(-c3ccc(F)cc3)c(-c3ccncc3)[nH]2)cc1  126%
9. COc1ccc(S(=O)(=O)N(CCO)c2ccccc2CN(C)C/C=C/c2ccc(Cl)cc2)cc1  116%
10. Nc1ncnc2c1c(-c1ccc(Oc3ccccc3)cc1)cn2C1CCCC1  108%
11. Nc1n[nH]c2nnc(-c3c(-c4ccccc4)nn4ccccc34)cc12  104%
12. CC#CC(=O)Nc1cc2c(Nc3ccc(F)c(Cl)c3)ncnc2cn1  101%
13. N#CC(C#N)=C(N)/C(C#N)=C/c1ccc(O)cc1  99%
14. COc1ccc(C(=O)Nc2sc3c(c2C(N)=O)CCCC3)cc1OC  95%
15. O=C(Nc1cccc(Nc2cc(Nc3cccc(C(F)(F)F)c3)ncn2)c1)C1CC1  92%
16. O=C1NC(=O)/C(=C\c2ccc3nccnc3c2)S1  87%
17. CCN(CC)CCNC(=O)c1c(C)[nH]c(/C=C2\C(=O)Nc3ccc(Cl)cc32)c1C  70%
18. O=C1NC(=O)c2c1c1c3ccccc3[nH]c1n1cncc21  57%
